Measurements as given in PubChem BioAssay (EPA / NIEHS).
Activity calls are given as the source filed them. How the source made its calls: active means hit-call score of the fitted dose curve at least 0.9, where 1 is the maximum; inactive means score below 0.9.

Tests used:
Details in all cases: mRNA level, 48 h; actives raise or lower the signal
CYP3A5 (gene 1577) = assay: LTEA_HepaRG_CYP3A5: Life Technologies and Expression Analysis (LTEA) Assay for CYP3A5 using HepaRG (AID 2283493)
In short: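 mRNA levels were quantified by qRT-PCR on Fluidigm arrays and normalized to three housekeeping genes. Differentiated HepaRG cells received 48 h exposure (top 100 uM, half-log steps, 0.5% DMSO vehicle, duplicate); bidirectional fitting versus DMSO.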

[1] = read-out: Fatty Acid-Binding Protein 1 (FABP1), FABP1 (gene 2168); assay: LTEA_HepaRG_FABP1: Life Technologies and Expression Analysis (LTEA) Assay for Fatty Acid-Binding Protein 1 (FABP1) using HepaRG (AID 2283494)
In short: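 Values reflect bidirectional concentration-response fitting of FABP1 mRNA change against 0.5% DMSO controls. Human HepaRG cultures received eight half-log doses (top 100 uM) for 48 h; expression quantified by TaqMan qRT-PCR with housekeeping-gene normalization.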

[2] = read-out: Cytochrome P450 4A22 (Homo sapiens) (UniProt Q5TCH4); assay: LTEA_HepaRG_CYP4A22: Life Technologies and Expression Analysis (LTEA) Assay for Cytochrome P450 4A22 (CYP4A22) using HepaRG (AID 2283495)
In short: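 qRT-PCR of CYP4A22 mRNA (Fluidigm TaqMan, normalized to three housekeeping genes) after 48 h chemical exposure of HepaRG cells; 8-point half-log series, top 100 uM, 0.5% DMSO vehicle. Bidirectional curve fitting vs DMSO baseline.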

[3] = read-out: Cytochrome P450 7A1 (Homo sapiens) (UniProt P22680); assay: LTEA_HepaRG_CYP7A1: Life Technologies and Expression Analysis (LTEA) Assay for Cytochrome P450 7A1 (CYP7A1) using HepaRG (AID 2283496)
In short: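 HepaRG, 48 h exposure, 8-pt half-log series from 100 uM, 0.5% DMSO vehicle, duplicates. Readout: TaqMan qRT-PCR mRNA vs three housekeeping genes; bidirectional curve fit against DMSO baseline.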

[4] = read-out: Glutathione S-Transferase (GSTA2), GSTA2 (gene 2939); assay: LTEA_HepaRG_GSTA2: Life Technologies and Expression Analysis (LTEA) Assay for Glutathione S-Transferase (GSTA2) using HepaRG (AID 2283497)
In short: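 Oxidative-stress marker GSTA2 is quantified by TaqMan qRT-PCR in HepaRG cultures treated 48 h across an eight-point range to 100 uM. Expression is normalized to endogenous controls and compared with 0.5% DMSO vehicle.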

[5] = read-out: Glutamate-cysteine ligase catalytic (GCLC), GCLC (gene 2729); assay: LTEA_HepaRG_GCLC: Life Technologies and Expression Analysis (LTEA) Assay for Glutamate-cysteine ligase catalytic (GCLC) using HepaRG (AID 2283498)
In short: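 Oxidative-stress marker GCLC is measured as mRNA change in human HepaRG liver cells after 48 h chemical treatment in 0.5% DMSO, eight concentrations from 100 uM. Activity is fitted bidirectionally against vehicle.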

[6] = read-out: growth arrest and DNA damage 45 (GADD45G), GADD45G (gene 10912); assay: LTEA_HepaRG_GADD45G: Life Technologies and Expression Analysis (LTEA) Assay for growth arrest and DNA damage 45 (GADD45G) using HepaRG (AID 2283499)
In short: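 Differentiated human HepaRG cells in serum-free induction medium were exposed for 48 h to 8 half-log concentrations up to 100 uM in 0.5% DMSO, in duplicate. GADD45G mRNA was measured by TaqMan qRT-PCR, normalised to ACTB, GAPDH and POLR2A, and fitted bidirectionally against DMSO.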

[7] = read-out: Glutathione S-transferase M3 (GSTM3), GSTM3 (gene 2947); assay: LTEA_HepaRG_GSTM3: Life Technologies and Expression Analysis (LTEA) Assay for Glutathione S-transferase M3 (GSTM3) using HepaRG (AID 2283501)
In short: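 Differentiated HepaRG cells in serum-free induction medium were exposed in duplicate for 48 h to 8 half-log concentrations up to 100 uM in 0.5% DMSO. GSTM3 mRNA was measured by TaqMan qRT-PCR, normalized to ACTB/GAPDH/POLR2A, and fitted bidirectionally versus DMSO.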

[8] = read-out: Heat shock 70 kDa protein 1 (HSPA1A), gene 3303; assay: LTEA_HepaRG_HSPA1A: Life Technologies and Expression Analysis (LTEA) Assay for Heat shock 70 kDa protein 1 (HSPA1A) using HepaRG (AID 2283502)
In short: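 HSPA1A expression measured by qRT-PCR with ACTB/GAPDH/POLR2A normalization; curves fitted in both directions relative to DMSO vehicle. Exposure: 48 h in HepaRG cells, duplicate 8-point half-log series from 100 uM, 0.5% DMSO, serum-free induction medium.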

[9] = read-out: Hypoxia-inducible factor 1-alpha (Homo sapiens) (UniProt Q16665); assay: LTEA_HepaRG_HIF1A: Life Technologies and Expression Analysis (LTEA) Assay for Hypoxia-inducible factor 1 (HIF1A) Trancription factor using HepaRG (AID 2283503)
In short: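 HIF1A transcript level read by qRT-PCR (ACTB, GAPDH, POLR2A normalization) after 48 h chemical exposure of HepaRG cultures. Eight half-log concentrations, top 100 uM, 0.5% DMSO vehicle, duplicates; bidirectional curve fit against DMSO baseline.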

[10] = read-out: 3-Hydroxy-3-Methylglutaryl-CoA Synthase 2 (HMGCS2), HMGCS2 (gene 3158); assay: LTEA_HepaRG_HMGCS2: Life Technologies and Expression Analysis (LTEA) Assay for 3-Hydroxy-3-Methylglutaryl-CoA Synthase 2 (HMGCS2) using HepaRG (AID 2283504)
In short: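 Differentiated human HepaRG cells were exposed in duplicate for 48 h in serum-free induction medium to eight concentrations (top 100 uM, half-log steps, 0.5% DMSO). HMGCS2 mRNA was quantified by TaqMan qRT-PCR, normalised to ACTB, GAPDH and POLR2A, then fitted bidirectionally against DMSO.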

HGF (gene 3082) = assay: LTEA_HepaRG_HGF: Life Technologies and Expression Analysis (LTEA) Assay for Hepatocyte Growth Facto (HGF) using HepaRG (AID 2283505)
In short: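 Differentiated human HepaRG cells in serum-free induction medium were exposed in duplicate for 48 h to eight concentrations (top 100 uM, half-log steps, 0.5% DMSO). HGF mRNA was quantified by qRT-PCR, normalized to ACTB, GAPDH and POLR2A.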

[11] = read-out: Insulin Like Growth Factor 1 (IGF1), IGF1 (gene 3479); assay: LTEA_HepaRG_IGF1: Life Technologies and Expression Analysis (LTEA) Assay for Insulin Like Growth Factor 1 (IGF1) using HepaRG (AID 2283506)
In short: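 Expression measured by TaqMan qRT-PCR on a Fluidigm array, with three housekeeping genes for normalisation, after 48 h treatment of HepaRG cells. Top concentration 100 uM with half-log steps, 0.5% DMSO vehicle, bidirectional fit.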

[12] = read-out: Intercellular Adhesion Molecule 1 (ICAM1), ICAM1 (gene 3383); assay: LTEA_HepaRG_ICAM1: Life Technologies and Expression Analysis (LTEA) Assay for Intercellular Adhesion Molecule 1 (ICAM1) using HepaRG (AID 2283507)
In short: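 Differentiated HepaRG cells in serum-free induction medium were exposed in duplicate for 48 h to eight half-log concentrations up to 100 uM in 0.5% DMSO. Transcript levels were measured by qRT-PCR normalized to ACTB, GAPDH and POLR2A; bidirectional fits relative to DMSO.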

[13] = read-out: Insulin-like growth factor-binding protein 1 (IGFBP1), IGFBP1 (gene 3484); assay: LTEA_HepaRG_IGFBP1: Life Technologies and Expression Analysis (LTEA) Assay for Insulin-like growth factor-binding protein 1 (IGFBP1) using HepaRG (AID 2283508)
In short: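 Differentiated human HepaRG cells in serum-free induction medium were exposed in duplicate for 48 h to eight concentrations, top 100 uM with half-log dilutions, in 0.5% DMSO. Transcript levels came from qRT-PCR normalised to ACTB, GAPDH and POLR2A, fitted bidirectionally against DMSO.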

[14] = read-out: Interleukin 6 (IL6), IL6 (gene 3569); assay: LTEA_HepaRG_IL6: Life Technologies and Expression Analysis (LTEA) Assay for Interleukin 6 (IL6) using HepaRG (AID 2283509)
In short: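 Changes in IL6 mRNA, up or down relative to 0.5% DMSO controls, were derived from concentration-response curves in human HepaRG cells treated for 48 h at up to 100 uM, with ACTB, GAPDH and POLR2A as normalizers.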

[15] = read-out: Interleukin 6 Receptor (IL6R), IL6R (gene 3570); assay: LTEA_HepaRG_IL6R: Life Technologies and Expression Analysis (LTEA) Assay for Interleukin 6 Receptor (IL6R) using HepaRG (AID 2283510);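 on AC50: TaqMan qRT-PCR signal normalized to ACTB GAPDH and POLR2A housekeeping genes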
In short: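 IL6R transcript level by qRT-PCR after 48 h chemical exposure (8-point, half-log, max 100 uM, 0.5% DMSO vehicle) of HepaRG cells in serum-free induction medium. Normalized to three housekeeping genes; curves fitted in both directions relative to DMSO.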

[16] = read-out: Potassium channel subfamily K member 1 (KCNK1), KCNK1 (gene 3775); assay: LTEA_HepaRG_KCNK1: Life Technologies and Expression Analysis (LTEA) Assay for Potassium channel subfamily K member 1 (KCNK1) using HepaRG (AID 2283511)
In short: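 Human HepaRG cultures receive test chemicals for 48 h in 0.5% DMSO, top concentration 100 uM with half-log dilutions. Induction or suppression of KCNK1 mRNA relative to DMSO is derived by bidirectional fitting of qRT-PCR data.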

[17] = read-out: Keratin 19 (KRT19), KRT19 (gene 3880); assay: LTEA_HepaRG_KRT19: Life Technologies and Expression Analysis (LTEA) Assay for Keratin 19 (KRT19) using HepaRG (AID 2283512)
In short: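 Differentiated human HepaRG cells, plated 48 h, were exposed in duplicate for 48 h in serum-free induction medium to eight half-log concentrations up to 100 uM in 0.5% DMSO. KRT19 mRNA was quantified by qRT-PCR, normalized to ACTB, GAPDH and POLR2A, and fitted bidirectionally versus DMSO.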

[18] = read-out: JUN Transcription Factor, JUN (gene 3725); assay: LTEA_HepaRG_JUN: Life Technologies and Expression Analysis (LTEA) Assay for JUN Transcription Factor using HepaRG (AID 2283513)
In short: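 mRNA measured by TaqMan qRT-PCR after 48 h chemical exposure of HepaRG cultures; normalization to three housekeeping genes. Duplicate eight-point half-log curves from 100 uM in 0.5% DMSO; gain or loss fitted against DMSO baseline.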

Measured: AC50

Hypoxia-inducible factor 1-alpha (Homo sapiens), sequence (Q16665 whole entry, looked up): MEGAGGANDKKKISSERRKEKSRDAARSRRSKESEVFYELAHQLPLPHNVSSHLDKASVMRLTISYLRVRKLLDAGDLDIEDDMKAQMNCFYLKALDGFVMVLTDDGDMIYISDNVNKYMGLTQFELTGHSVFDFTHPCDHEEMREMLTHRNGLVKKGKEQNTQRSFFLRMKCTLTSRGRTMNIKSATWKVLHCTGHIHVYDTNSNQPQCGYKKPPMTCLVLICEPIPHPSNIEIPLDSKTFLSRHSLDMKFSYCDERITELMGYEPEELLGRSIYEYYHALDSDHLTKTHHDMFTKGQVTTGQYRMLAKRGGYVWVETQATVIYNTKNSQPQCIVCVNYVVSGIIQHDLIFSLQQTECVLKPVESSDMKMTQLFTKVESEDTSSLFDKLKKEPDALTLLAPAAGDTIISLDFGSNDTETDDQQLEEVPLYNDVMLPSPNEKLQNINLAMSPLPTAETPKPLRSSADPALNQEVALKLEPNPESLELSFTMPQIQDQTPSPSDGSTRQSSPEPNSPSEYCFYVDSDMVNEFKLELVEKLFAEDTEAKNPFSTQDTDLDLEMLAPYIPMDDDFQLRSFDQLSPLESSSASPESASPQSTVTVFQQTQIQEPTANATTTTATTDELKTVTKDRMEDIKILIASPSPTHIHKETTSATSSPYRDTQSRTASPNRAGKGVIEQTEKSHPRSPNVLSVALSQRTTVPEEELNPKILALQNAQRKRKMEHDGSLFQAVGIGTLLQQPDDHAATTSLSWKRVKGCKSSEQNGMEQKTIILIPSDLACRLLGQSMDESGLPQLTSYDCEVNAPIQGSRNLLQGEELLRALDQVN

O=C(O)C(Cl)(Cl)Cl
inactive: CYP3A5 (gene 1577) | [1] | [2] | [3] | [4] | [5] | [6] | [7] | [8] | [9] | [10] | HGF (gene 3082) | [11] | [12] | [13] | [14] | [15] | [16] | [17] | [18]

ClC1(Cl)C2(Cl)C3(Cl)C4(Cl)C(Cl)(Cl)C5(Cl)C3(Cl)C1(Cl)C5(Cl)C24Cl (stereo not given)
inactive: CYP3A5 (gene 1577) | [2] | [3] | [4] | [5] | [6] | [7] | [8] | [9] | [10] | HGF (gene 3082) | [11] | [12] | [13] | [14] | [15] | [16] | [17] | [18]
active: [1] 3.49 µM

CCN1CCC2(CC1)COc1cc3c(cc12)N(C(=O)c1ccc(-c2ccc(-c4nnc(C)o4)cc2C)cc1)CC3
active: CYP3A5 (gene 1577) 16 µM | [1] 21.9 µM | [4] 75.2 µM | [5] 25.4 µM | [6] 74 µM | [8] 16.6 µM | [9] 27.7 µM | [10] 22.8 µM | [11] 14.5 µM | [12] 11.1 µM | [13] 13.4 µM | [14] 16 µM | [15] 31.8 µM | [16] 29.3 µM | [18] 18.2 µM
inactive: [2] | [3] | [7] | HGF (gene 3082) | [17]

CCOP(=S)(OCC)Oc1nc(Cl)c(Cl)cc1Cl
active: [1] 50 µM | [3] 50 µM
inactive: CYP3A5 (gene 1577) | [2] | [4] | [5] | [6] | [7] | [8] | [9] | [10] | HGF (gene 3082) | [11] | [12] | [13] | [14] | [15] | [16] | [17] | [18]
